Experiment [1] concerns the target Glutathione peroxidase 1 (Homo sapiens) (UniProt P07203). As to the kind of experiment: Primary qHTS Assay for Inhibitors of Recombinant Selenoprotein Glutathione Peroxidase 1 (GPX1) (AID 1845191). Also: nearly all actives have a fitted effect of over 65% in size. The method, boiled down: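 10 nM GPX1 + cpd, 30 min RT; start w/ 1 mM GSH, 0.5 mM cumene hydroperoxide, 0.5 mM NADPH, 100 nM GR, 0.01% BSA; buffer 50 mM Tris-HCl pH 7.5, 2 mM EDTA, 150 mM NaCl; Fl 340/450, 0 & 15 min.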

In experiment [2] the target is Phospholipid hydroperoxide glutathione peroxidase GPX4 (Homo sapiens) (UniProt P36969). As to the kind of experiment: Primary qHTS Assay for Inhibitors of Recombinant Selenoprotein Glutathione Peroxidase 4 (GPX4) (AID 1845192). Also: nearly all actives have a fitted effect of over 65% in size. The method, boiled down: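 NADPH consumption, followed by fluorescence at 340/450 nm between 0 and 15 min, reports GPX4 activity via coupled glutathione reductase (100 nM). Enzyme 200 nM was pre-exposed to compound 30 min; 0.5 mM cumene hydroperoxide and 1 mM GSH served as substrates.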
Sequence of Phospholipid hydroperoxide glutathione peroxidase GPX4 (Homo sapiens) (P36969 whole entry, looked up): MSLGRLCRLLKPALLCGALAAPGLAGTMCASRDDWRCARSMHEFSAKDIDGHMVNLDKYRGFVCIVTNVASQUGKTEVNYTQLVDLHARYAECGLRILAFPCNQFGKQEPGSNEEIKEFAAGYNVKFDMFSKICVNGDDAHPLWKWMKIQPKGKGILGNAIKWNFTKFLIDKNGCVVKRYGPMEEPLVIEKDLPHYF

For experiment [3], the target named is Luciferin 4-monooxygenase (Photinus pyralis) (UniProt P08659). Put plainly: Primary firefly luciferase (FLuc) qHTS assay for identification of artifact compounds. (AID 1845220). Also: nearly all actives have a fitted effect of over 60% in size. Also: potency is read from the fitted curve at half-maximal effect. The method, boiled down:
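Compounds sat 15 min at room temperature with 10 uM luciferin and 10 uM ATP (pH 7.6 Tris acetate). Firefly luciferase (10 nM final) was then added, and luminescence was read 5 min later. Data normalized to no-enzyme and DMSO controls were Hill-fitted.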
In general terms: Quantitative high-throughput screening tests each substance at several concentrations.

For experiment [4], the system named is Nanoluciferase (engineered Oplophorus gracilirostris luciferase). As to the kind of experiment: Primary Nanoluciferase (NLuc) qHTS assay for identification of artifact compounds. (AID 1845222). Also: series mostly up to about 54 µM. Summed up: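 Luminescence from secreted NLuc (filtered, 1:55-diluted S16 cell medium) read 5 min after Nano-Glo substrate; compounds preincubated 15 min, RT. Hill fits of inhibition normalized to DMSO and no-enzyme.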

Experiment [5] is described as follows: Primary redox qHTS assay for identification of artifact compounds. (AID 1845223). Summed up:
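Amplex Red (25 uM) and HRP (250 mU/mL) in HBSS, with compounds for 15 min, then 250 uM DTT for 30 min, room temperature, dark. Fluorescence 525/598 nm read; normalized to DMSO and 10 uM DA3003; Hill fit.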

SMILES strings stand for the structures. A number with no mark means an inactive call. Results filed as inconclusive are left out. Active and inactive are the calls of the source. Calls follow the shape of the dose curve; as a rule, active = well fitted curve in the direction sought with a large enough effect; inconclusive = small, poorly fitted or top-dose-only effect, or another doubt; inactive = no such curve, though single readings can be large; an effect the other way counts as inactive or inconclusive.

The results in this text go back to PubChem BioAssay (NCATS).

Sequence of Glutathione peroxidase 1 (Homo sapiens) (P07203 whole entry, looked up): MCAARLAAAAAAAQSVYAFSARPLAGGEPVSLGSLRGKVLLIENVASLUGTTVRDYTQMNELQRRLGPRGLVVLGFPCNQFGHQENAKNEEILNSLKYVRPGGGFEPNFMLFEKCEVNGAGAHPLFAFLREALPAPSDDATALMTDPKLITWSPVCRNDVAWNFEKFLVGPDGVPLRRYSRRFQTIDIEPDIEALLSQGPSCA

Take `C=C[C@H]1[C@H](O[C@@H]2O[C@H](CO)[C@@H](O)[C@H](O)[C@H]2O)OC=C2C(=O)N3Cc4c([nH]c5ccccc5c4=O)[C@@H]3C[C@H]21`: the Potency entry in experiment [1], in experiment [2], in experiment [3], in experiment [4] and in experiment [5] was “inactive” throughout.

Regarding `COc1cc(O[C@@H]2O[C@H](CO[C@H]3OC[C@](O)(CO)[C@H]3O)[C@@H](O)[C@H](O)[C@H]2O)cc(OC)c1O`, the Potency entry in experiment [1], in experiment [2], in experiment [3], in experiment [4] and in experiment [5] was “inactive” throughout.

In the case of `C=C[C@H]1[C@H](O[C@@H]2O[C@H](CO)[C@@H](O)[C@H](O)[C@H]2O)OC=C(C(=O)OC)[C@H]1CCO`, the Potency result in experiment [1], in experiment [2], in experiment [3], in experiment [4] and in experiment [5] was “inactive” in each case.

Consider `C/C(CO)=C1/CCC23COC(C2)C(O)(C(=O)O)CCC13` (stereo not given), for which the Potency entry in experiment [1], in experiment [2], in experiment [3], in experiment [4] and in experiment [5] was “inactive” each time.

`C/C(=C\C(=O)C(C)C1CCC2C3=C(CCC21C)C1(C)CCC(=O)C(C)(C)C1(O)CC3)C(C)(C)O` (stereo not given): the Potency result in experiment [1], in experiment [2], in experiment [3], in experiment [4] and in experiment [5] was “inactive” throughout.

As for `O=C(CC1CC(c2ccc(F)cc2F)=NO1)N1CCOCC1` (stereo not given), the Potency result in experiment [1], in experiment [2], in experiment [4] and in experiment [5] was “inactive” throughout. In addition, in experiment [3], the Potency is 2130 nM (active).

As for `CC(NC(=O)CC(=O)O)C(=O)Nc1ccccc1C(N)=O` (stereo not given), the Potency result in experiment [1], in experiment [2], in experiment [3], in experiment [4] and in experiment [5] was “inactive” throughout.

Take `CC(=O)/C=C/C1(O)C(C)=CC(=O)CC1(C)C` (stereo not given): the Potency result in experiment [1], in experiment [2], in experiment [3], in experiment [4] and in experiment [5] was “inactive” each time.

In the case of `COC(=O)C1=CO[C@@H](O[C@@H]2O[C@H](CO)[C@@H](O)[C@H](O)[C@H]2O)[C@@H]2[C@@H](C(=O)O)CC[C@H]12`, the Potency result in experiment [1], in experiment [2], in experiment [3], in experiment [4] and in experiment [5] was “inactive” each time.

For `COc1ccc(C(=O)CC(=O)O)c2c1C=CC(C)(C)O2`, the Potency result in experiment [1], in experiment [2], in experiment [3], in experiment [4] and in experiment [5] was “inactive” throughout.

For `COc1cc([C@@H](O[C@@H]2O[C@H](CO)[C@@H](O)[C@H](O)[C@H]2O)[C@@H]2CO[C@H](c3ccc(O)c(OC)c3)[C@H]2CO)ccc1O`, the Potency entry in experiment [1], in experiment [2], in experiment [3], in experiment [4] and in experiment [5] was “inactive” in each case.

As for `CC1(C)CCC2(C(=O)O)CCC3(C)C(=CCC4C5(C)CCC(O)C(C)(CO)C5C(O)CC43C)C2C1` (stereo not given), the Potency result in experiment [1], in experiment [2], in experiment [3], in experiment [4] and in experiment [5] was “inactive” each time.

Regarding `O=C(C[C@@H]1C(C(=O)O)=CO[C@@H](O[C@@H]2O[C@H](CO)[C@@H](O)[C@H](O)[C@H]2O)/C1=C\CO)OCCc1ccc(O)c(O)c1`, the Potency entry in experiment [1], in experiment [2], in experiment [3], in experiment [4] and in experiment [5] was “inactive” throughout.

Regarding `C=CCC/C=C/C#CCCCCCCCC[C@H]1C(=O)O[C@H](C)[C@@H]1O`, the Potency result in experiment [1], in experiment [2], in experiment [3], in experiment [4] and in experiment [5] was “inactive” in each case.

Take `O=C(O)CCc1cc2ccoc2cc1O[C@@H]1O[C@H](CO)[C@@H](O)[C@H](O)[C@H]1O`: the Potency result in experiment [1], in experiment [2], in experiment [3], in experiment [4] and in experiment [5] was “inactive” each time.

As to `C/C=C(\C)C(=O)OCC1OC(OC2OC(CO)C(O)C(O)C2O)C(O)C(O)C1O` (stereo not given), the Potency entry in experiment [1], in experiment [2], in experiment [3], in experiment [4] and in experiment [5] was “inactive” in each case.

On to `CC(=O)c1c(C)cccc1O[C@@H]1O[C@H](CO)[C@@H](O)[C@H](O)[C@H]1O`, for which the Potency result in experiment [1], in experiment [2], in experiment [3], in experiment [4] and in experiment [5] was “inactive” in each case.

On to `CC1=C(C(=O)OC2OC(COC3OC(CO)C(O)C(O)C3O)C(O)C(O)C2O)C(C)(C)CCC1` (stereo not given), for which the Potency result in experiment [1], in experiment [2], in experiment [3], in experiment [4] and in experiment [5] was “inactive” in each case.

With `C/C1=C\CC(C)(C)/C=C/C/C(C(=O)O)=C/CC1`, the Potency entry in experiment [1], in experiment [2], in experiment [3], in experiment [4] and in experiment [5] was “inactive” each time.

Consider `OC[C@@]1(O)CO[C@H](OC[C@H]2O[C@@H](OCCc3ccccc3)[C@H](O)[C@@H](O)[C@@H]2O)[C@@H]1O`, for which the Potency result in experiment [1], in experiment [2], in experiment [3], in experiment [4] and in experiment [5] was “inactive” throughout.

Consider `COCC1OC(OC(C)(C)C2CCC3(C)C=C(C4CCC5C4(C)CC(O)C4OC(C(C)(C)O)CCC45C)CCC3O2)C(NC(C)=O)C(O)C1O` (stereo not given), for which the Potency result in experiment [1], in experiment [2], in experiment [3], in experiment [4] and in experiment [5] was “inactive” in each case.

For `OC[C@H]1O[C@@H](OCc2ccccc2)[C@H](O[C@@H]2OC[C@@H](O)[C@H](O)[C@H]2O)[C@@H](O)[C@@H]1O`, the Potency entry in experiment [1], in experiment [2], in experiment [3], in experiment [4] and in experiment [5] was “inactive” in each case.

For the molecule `COC(=O)[C@H](Cc1cccc(C(=N)N)c1)[C@@H](C)NC(=O)c1ccc(-c2cc[n+]([O-])cc2)cc1`, the Potency entry in experiment [1], in experiment [2], in experiment [3], in experiment [4] and in experiment [5] was “inactive” each time.

`O=C(CCc1ccccc1)c1c(O)c([C@@H]2O[C@H](CO)[C@@H](O)[C@H](O)[C@H]2O)c(O)c([C@@H]2O[C@H](CO)[C@@H](O)[C@H](O)[C@H]2O)c1O`: the Potency entry in experiment [1], in experiment [2], in experiment [3], in experiment [4] and in experiment [5] was “inactive” throughout.

For `C=C1C[C@@]2(O)O[C@@]3(C[C@H]2C(C)C)[C@@H](C)CC[C@@H]13`, the Potency result in experiment [1], in experiment [2], in experiment [3], in experiment [4] and in experiment [5] was “inactive” throughout.
